Consider 7 compounds from PubChem BioAssay.

Assay [1] can be described thus: compound effects on lung adenocarcinoma cell viability – A549, calcein-AM fluorescence, 48 h, basal, profiling panel (AID 1162). Further: test concentration not given here. As to conditions: higher = more signal.
Assay [2] in a line: compound effects on differentiated 3T3-L1 adipocyte viability – cell-based, 3T3-L1 adipocytes, calcein-AM fluorescence, 48 h, basal, profiling panel (AID 1163). Further: test concentration not given here. The note with it: 3T3-L1 adipocytes viability, higher = more signal.
Assay [3] can be described thus: compound effects on hepatocellular carcinoma cell viability – HepG2, calcein-AM fluorescence, 48 h, basal, profiling panel (AID 1164). Further: test concentration not given here. As to conditions: higher = more signal.
Assay [4] in a line: compound effects on multiple myeloma cell viability – MM1S, calcein-AM fluorescence, 48 h, basal, profiling panel (AID 1165). Further: test concentration not given here. As to conditions: higher = more signal.
The nature of assay [5]: calcein-AM signal in unstimulated myeloma cells – cell-based, calcein-AM fluorescence, 48 h, PK04 Diversity Set, profiling panel (AID 1166).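 Further: cells grown under basal conditions without added stimulus; test concentration not given here.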 The note with it: RPMI8226 myeloma viability, higher = more signal.
A short description of assay [6]: JC-1 mitochondrial signal, unstimulated HepG2 cells – cell-based, JC-1 fluorescence, 24 h, 100 nL compound, profiling panel (AID 1167). Further: test concentration not given here. As to conditions: HepG2 mitochondrial potential, higher = more signal.
Assay [7] is described as follows: JC-1 mitochondrial signal, unstimulated adipocytes – cell-based, JC-1 fluorescence, 3T3-L1 adipocytes, 24 h, 100 nL compound, profiling panel (AID 1168). Further: test concentration not given here. As to conditions: JC-1 mitochondrial fluorescence, higher = more signal, called active from +8 up or from −8 down.
The nature of assay [8]: JC-1 mitochondrial signal, unstimulated myeloma cells – cell-based, JC-1 fluorescence, RPMI8226, 24 h, 100 nL compound, profiling panel (AID 1169). Further: test concentration not given here. The note with it: JC-1 mitochondrial potential fluorescence, higher = more signal.
The nature of assay [9]: JC-1 mitochondrial signal, unstimulated MM1S myeloma – cell-based, JC-1 fluorescence, 24 h, 100 nL compound, profiling panel (AID 1170). Further: test concentration not given here. The note with it: MM1S mitochondrial potential, higher = more signal.
Assay [10] in a line: resazurin metabolic signal in A549 cells – cell-based, resazurin fluorescence, 24 h, PK04 Diversity Set, profiling panel (AID 1171). Further: test concentration not given here. As to conditions: A549 viability, higher = more signal, called active from +8 up or from −8 down.
Assay [11] in a line: resazurin metabolic signal in HepG2 cells – cell-based, resazurin fluorescence, 24 h, PK04 Diversity Set, profiling panel (AID 1172). Further: test concentration not given here. The note with it: HepG2 viability, higher = more signal.
Assay [12] can be described thus: budding yeast growth changes without added modifier – OD600, strain BY4716, 24 h, basal condition, primary screen (AID 1173). The note with it: S. cerevisiae BY4716 growth, OD600, 24 h; higher = more signal, called active from +8 up or from −8 down.
The nature of assay [13]: viability profiling in MM1S myeloma cells – cell-based, resazurin fluorescence, basal, 24 h, PK04 Diversity Set, profiling panel (AID 1174). Further: test concentration not given here. The note with it: higher = more signal, called active from +8 up or from −8 down.
The target in assay [14] is Dihydroorotate dehydrogenase (quinone), mitochondrial (Plasmodium falciparum (isolate 3D7)) (UniProt Q08210). Briefly: inhibition of P. falciparum DHODH – biochemical, C-terminal His tag, absorbance 600 nm, primary screen (AID 1175).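 Further: recombinant parasite enzyme with a five histidine tag at its C terminus; test concentration not given here.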 The note with it: PfDHODH enzyme, DCIP absorbance 600 nm; higher = more signal, called active from +8 up or from −8 down.
Dihydroorotate dehydrogenase (quinone), mitochondrial (Plasmodium falciparum (isolate 3D7)), sequence (Q08210 whole entry, looked up): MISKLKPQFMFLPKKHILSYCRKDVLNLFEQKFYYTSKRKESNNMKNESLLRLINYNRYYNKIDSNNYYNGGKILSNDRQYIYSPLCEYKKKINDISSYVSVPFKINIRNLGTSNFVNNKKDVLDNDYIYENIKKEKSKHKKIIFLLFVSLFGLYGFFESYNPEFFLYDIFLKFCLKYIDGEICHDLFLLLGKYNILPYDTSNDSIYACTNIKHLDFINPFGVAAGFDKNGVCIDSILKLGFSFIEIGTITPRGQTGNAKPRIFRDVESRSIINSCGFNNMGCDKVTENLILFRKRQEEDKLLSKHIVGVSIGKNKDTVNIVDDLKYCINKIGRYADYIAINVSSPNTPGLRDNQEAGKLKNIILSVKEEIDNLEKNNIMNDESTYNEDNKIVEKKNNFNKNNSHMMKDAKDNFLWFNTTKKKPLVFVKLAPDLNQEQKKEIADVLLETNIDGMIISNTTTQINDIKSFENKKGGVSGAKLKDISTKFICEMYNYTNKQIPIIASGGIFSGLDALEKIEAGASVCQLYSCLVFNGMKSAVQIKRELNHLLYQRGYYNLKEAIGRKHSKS
Assay [15] is described as follows: inhibition of PAO1 biofilm formation – strain PAO1, LB-PBS medium, absorbance 600 nm, primary screen (AID 1176). Further: test concentration not given here. The note with it: P. aeruginosa PAO1 growth/biofilm, A600, 12 h; higher = more signal.
Assay [16] in a line: growth modulation of vineyard yeast isolate – strain RM11-1a, OD600, basal, 24 h, primary screen (AID 1177).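 Further: cultures grown under basal conditions with no added stressor; test concentration not given here.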 The note with it: S. cerevisiae RM11-1a growth, OD600, 24 h; higher = more signal, called active from +8 up or from −8 down.
A short description of assay [17]: growth of efflux-deficient E. coli DRC39 – strain DRC39, OD650, 24 h, E. coli filamentation inducers, primary screen (AID 1178).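 Further: growth measured as culture turbidity by optical density at 650 nm; test concentration not given here.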 The note with it: E. coli DRC39 acrAB, higher = more signal, called active from +8 up or from −8 down.
Assay [18] is described as follows: growth of efflux-deficient E. coli DRC39 – strain DRC39, OD650, 48 h, E. coli filamentation inducers, primary screen (AID 1179).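 Further: screen aims at cell division blockers that make cells filament.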 As to conditions: E. coli DRC39 delta-acrAB growth, higher = more signal, called active from +8 up or from −8 down.
Assay [19] in a line: viability profiling in RPMI8226 myeloma cells – cell-based, resazurin fluorescence, basal, 24 h, PK04 Diversity Set, profiling panel (AID 1180).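 Further: RPMI8826 multiple myeloma cell line at 5000 cells per well; test concentration not given here.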 The note with it: higher = more signal. (In general: The colour change of resazurin is a common sign of viable cells or microbes.)
The target of assay [20] is E3 ubiquitin-protein ligase XIAP (Homo sapiens) (UniProt P98170). Briefly: small molecules binding XIAP protein – biophysical, small-molecule microarray, fluorescence 635 nm, primary screen (AID 1181).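 Further: score merges 667 nm emission and signal to noise over triplicate slides.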 As to conditions: higher = more signal.
E3 ubiquitin-protein ligase XIAP (Homo sapiens), sequence (P98170 whole entry, looked up): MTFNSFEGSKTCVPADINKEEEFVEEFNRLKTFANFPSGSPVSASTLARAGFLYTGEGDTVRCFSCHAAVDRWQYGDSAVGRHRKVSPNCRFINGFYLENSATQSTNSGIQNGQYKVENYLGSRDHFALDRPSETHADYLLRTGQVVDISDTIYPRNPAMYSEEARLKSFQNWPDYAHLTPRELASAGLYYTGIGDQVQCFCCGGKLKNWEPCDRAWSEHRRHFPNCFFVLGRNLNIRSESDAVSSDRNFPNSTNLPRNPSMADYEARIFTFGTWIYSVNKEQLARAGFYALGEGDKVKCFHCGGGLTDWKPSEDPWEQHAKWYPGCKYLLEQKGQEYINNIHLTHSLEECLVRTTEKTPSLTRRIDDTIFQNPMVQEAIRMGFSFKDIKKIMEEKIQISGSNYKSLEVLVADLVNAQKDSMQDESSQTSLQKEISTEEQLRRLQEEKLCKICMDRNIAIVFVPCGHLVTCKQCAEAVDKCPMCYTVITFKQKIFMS

Several values for one entry are separate records, joined by “and”; a condition that tells them apart may be missing. Equal values may be shown once. Activity calls are given as the source filed them. Unless noted, how the calls were made is not given here.

With `C=CCN(CCCC)C(=O)C1N(c2ccc(CCO)cc2)C(=O)C2C(C(=O)O)C3C=CC21O3` (stereo not given), the z-score in assay [1] is -0.635 and 0.444; in assay [2] it was 0.79 and 0.378; in assay [3], -0.97 and -0.116; in assay [4] it was 0.853 and 1.11; in [5], -0.0527 and 0.0382; in [6], -0.63 and 0.869. For the same compound, the z-score in assay [7] is -0.915 (inactive) and 1.18 (inactive); in assay [8], 0.16 and 0.0627; in [9], 0.748 and 1.93; in assay [10] it was -0.223 (inactive) and -0.442 (inactive); in assay [11], 0.533 and -0.912; in [12], -0.539 (inactive) and -0.275 (inactive). Also, the z-score in assay [13] was -0.217 (inactive) and -0.801 (inactive); in assay [15], 0.633 (inactive) and 0.276 (inactive); in assay [16] it was -0.639 (inactive) and 0.159 (inactive); in assay [17], 0.227 (inactive) and 0.473 (inactive); in assay [18], -0.248 (inactive) and 0.25 (inactive); in [19], -0.0068 and 0.0215. For the same compound, the composite z-score in assay [14] was -0.51 (inactive) and -1.02 (inactive); in assay [20], -0.53 and 0.0871.
As for `CC(C)CCN1CCc2nc(-c3ccccc3)c3c(c2C1)CO[C@@H](C)C3`, the z-score in assay [1] was -0.0742; in [2], -0.626; in assay [3] it was 1.15; in [4], -1.18; in assay [5], 0.0677; in [6] it was 0.361. Moreover, the z-score in assay [7] was -0.395 (inactive); in assay [8] it was -0.173; in [9], 0.324; in assay [10], -0.191 (inactive); in assay [11], -0.123; in assay [12], -1.08 (inactive). The z-score was -0.0881 (inactive) in assay [13]; -0.188 (inactive) in assay [15]; 0.396 (inactive) in assay [16]; 0.66 (inactive) in assay [17]; 0.0602 (inactive) in [18]; 0.129 in assay [19]. The composite z-score in assay [14] was -0.363 (inactive); in assay [20] it was 0.201.
On to `C=CCN(CCCC)C(=O)C(c1cccs1)N(CCOCCO)C(=O)/C=C\C(=O)O` (stereo not given), for which the z-score in [1] is 1.12 and 0.149; in [2] it was 0.185 and -0.242; in [3] it was 0.914 and 0.824; in assay [4], 1.04 and 1.56; in assay [5], 1.05 and -0.0726; in assay [6] it was 0.644 and 1.03. The z-score was 0.713 (inactive) and 0.0219 (inactive) in assay [7]; 0.835 and 0.00316 in assay [8]; -1.11 and -0.822 in assay [9]; -0.557 (inactive) and -0.469 (inactive) in assay [10]; -0.313 and -1.09 in assay [11]; -0.8 (inactive) and 0.678 (inactive) in [12]. Moreover, the z-score was -0.0247 (inactive) and -0.0815 (inactive) in assay [13]; 0.0126 (inactive) and 0.177 (inactive) in assay [15]; -1.34 (inactive) and -1.13 (inactive) in assay [16]; 0.423 (inactive) and 0.0136 (inactive) in assay [17]; 0.629 (inactive) and 0.633 (inactive) in assay [18]; 0.0517 and 0.181 in [19]. The composite z-score in [14] is -1.49 (inactive) and -0.811 (inactive); in assay [20] it was -0.352 and -0.234.
As for `COC(=O)[C@H](C)NC(=O)CCC1CC(OC(=O)NCCc2ccc(F)cc2)CC2(CCCC(COC(=O)NCCCN3CCCC3=O)O2)O1` (stereo not given in full), the z-score is -0.48 in [1]; 1.06 in [2]; -1.32 in [3]; -0.901 in assay [4]; -1.78 in assay [5]; -0.197 in assay [6]. Also, the z-score in assay [7] was 0.0783 (inactive); in assay [8], -0.405; in assay [9] it was 0.0394; in [10], 0.209 (inactive); in [11], -0.704; in assay [12] it was -0.343 (inactive). The z-score is 0.951 (inactive) in assay [13]; -0.977 (inactive) in assay [15]; 0.492 (inactive) in assay [16]; -0.441 (inactive) in assay [17]; -0.367 (inactive) in assay [18]; 0.315 in assay [19]. In addition, the composite z-score in [14] was 0.322 (inactive); in assay [20], -0.283.
For `CC(CO)N1C(=O)[C@@H]2C3C(=O)OCCC=C[C@H]3OC23C=CCN(C(C)(C)C)C(=O)[C@@H]13` (stereo not given in full), the z-score in [1] was -0.418 and -0.461; in assay [2], -0.142 and -0.791; in assay [3], -1.27 and -0.487; in assay [4], -0.388 and 0.885; in assay [5], -0.0799 and 0.143; in assay [6], -0.985 and -1.27. In addition, the z-score in assay [7] was -0.105 (inactive) and -0.534 (inactive); in assay [8], 0.914 and -0.0183; in [9] it was 0.157 and -0.365; in [10], -0.731 (inactive) and -0.299 (inactive); in assay [11], -0.0539 and 0.0517; in [12], 1.97 (inactive) and -0.0328 (inactive). Besides, the z-score in assay [13] was -1.28 (inactive) and -0.719 (inactive); in [15], -0.317 (inactive) and 0.329 (inactive); in assay [16] it was 1.01 (inactive) and -1.12 (inactive); in assay [17] it was -0.57 (inactive) and -0.149 (inactive); in [18], -0.672 (inactive) and -0.246 (inactive); in assay [19], -0.896 and -0.817. The composite z-score is -7.96 (inactive) and -3.06 (inactive) in [14]; -0.157 and 0.517 in assay [20].
`Cc1ccc(S(=O)(=O)N[C@@H]2COC(=O)CC=C[C@@H](C)[C@@H]3C=C[C@H](O)[C@@H](COC(=O)CC=C[C@H]2C)O3)cc1`: the z-score in [1] is 0.616 and -0.418; in assay [2], -0.347 and -0.476; in assay [3] it was 0.664 and -1.95; in assay [4], 0.0847 and -1.25; in assay [5], 0.0913 and -0.776; in assay [6] it was -0.0139 and 0.344. The z-score was -0.0698 (inactive) and 0.134 (inactive) in assay [7]; -0.858 and 1.11 in [8]; 1.32 and -1.69 in assay [9]; 0.0086 (inactive) and 0.658 (inactive) in [10]; -0.29 and 0.458 in assay [11]; -0.595 (inactive) and 0.228 (inactive) in assay [12]. The z-score was -0.0856 (inactive) and 0.441 (inactive) in [13]; -0.212 (inactive) and -0.0781 (inactive) in assay [15]; -0.169 (inactive) and -0.14 (inactive) in assay [16]; 0.245 (inactive) and -1.15 (inactive) in assay [17]; 0.0957 (inactive) and -0.599 (inactive) in [18]; -0.541 and 0.341 in assay [19]. Also, the composite z-score in assay [14] was 0.178 (inactive) and -4.95 (inactive); in assay [20], -0.138 and -0.124.
Regarding `Cc1cc2c(nc1C)CCCN2CC(O)CN1CCCc2nc(-c3ccc(Br)cc3)ccc21` (stereo not given), the z-score in assay [1] is -0.243 and -0.599; in assay [2], 0.929 and 0.303; in assay [3] it was -0.749 and -0.129; in assay [4], 0.916 and -1.24; in assay [5], -2.13 and -0.178; in [6], 0.36 and 0.768. The z-score is -0.855 (inactive) and -1.29 (inactive) in [7]; 0.144 and -0.0117 in assay [8]; -0.488 and 0.538 in [9]; -0.347 (inactive) and 0.0661 (inactive) in assay [10]; -0.366 and -0.367 in assay [11]; -7.09 (inactive) and -1.64 (inactive) in assay [12]. Further, the z-score in assay [13] was -0.959 (inactive) and -0.771 (inactive); in [15] it was -0.257 (inactive) and -0.0569 (inactive); in assay [16] it was 1.37 (inactive) and 0.795 (inactive); in assay [17], -0.342 (inactive) and 0.458 (inactive); in [18], -0.752 (inactive) and 0.0169 (inactive); in [19] it was 0.0199 and -0.821. In addition, the composite z-score was 1.95 (inactive) and 1.18 (inactive) in [14]; 1.1 and 1.9 in assay [20].
